Compounds with a hit are over-represented: about 10% of the library has one in this group of screens.
VP16 counter = inhibits Gal4-VP16 luciferase reporter, ROR gamma counter-screen | Drosophila S2 Gal4-VP16 UAS-luciferase, luminescence, 20 h | Potency, µM (top dose mostly 53.6 µM), without a hit: at the highest dose activity, negative = inhibition, hits mostly inhibitors | 3.5% of 310,000 active | AID 2546;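 also: Gal4-VP16 expression switched on by copper sulfate through the metallothionein promoter; % is scaled to controls: 0 for no effect and ±100 for the full control effect; nearly all actives have a fitted effect of over 50% in size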
RORgamma inh = blocks mouse ROR gamma transcriptional activity; P51450; Drosophila S2 Gal4-RORgamma UAS-luciferase reporter, 20 h; Potency, µM (doses to about 53.6 µM), for the others: at the highest dose activity change, negative = inhibition, hits mostly inhibitors; 5.4% of 310,000 active; AID 2551; also: % is scaled to controls: 0 for no effect and ±100 for the full control effect; nearly all actives have a fitted effect of over 60% in size
Target sequence (P51450 whole entry, looked up, the tested form may be a part): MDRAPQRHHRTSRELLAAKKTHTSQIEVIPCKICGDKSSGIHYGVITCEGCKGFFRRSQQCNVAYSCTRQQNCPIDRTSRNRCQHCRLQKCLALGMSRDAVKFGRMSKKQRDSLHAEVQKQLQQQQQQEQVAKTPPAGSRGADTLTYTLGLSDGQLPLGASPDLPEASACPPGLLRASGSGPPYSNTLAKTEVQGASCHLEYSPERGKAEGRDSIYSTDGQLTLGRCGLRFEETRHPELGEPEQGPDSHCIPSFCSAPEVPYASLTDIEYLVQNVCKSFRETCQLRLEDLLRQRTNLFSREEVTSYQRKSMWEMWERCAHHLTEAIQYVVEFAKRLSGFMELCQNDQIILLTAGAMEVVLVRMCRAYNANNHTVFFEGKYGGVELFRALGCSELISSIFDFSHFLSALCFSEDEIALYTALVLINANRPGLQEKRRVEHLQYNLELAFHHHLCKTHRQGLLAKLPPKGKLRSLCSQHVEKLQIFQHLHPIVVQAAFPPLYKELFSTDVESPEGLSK
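Drosophila Schneider cells stably carrying a metallothionein-driven Gal4 DBD–ROR gamma fusion and a UAS-Photinus luciferase reporter were exposed to compound for 1 hr, then induced with copper sulfate (700 uM final) for 20 hr at ambient temperature before luminescence reading.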
MCF10A rerep = DNA re-replication induction in MCF 10a cells. 2.9% of 350,000 active. MCF 10A DNA re-replication, Hoechst nuclear intensity, 48 h. Potency, µM (top dose mostly 46.1 µM), inactives show at the highest dose activity, positive = re-replication, most hits filed as activators; also: % of control where 0% means no effect; nearly all actives have a fitted effect of over 50% in size
SW480 rereplic = induces DNA re-replication in SW480 colon adenocarcinoma cells. SW480 DNA re-replication, Hoechst DNA content imaging, 48 h. AID 624297. Potency, µM (highest dose often 46.1 µM), inactives show at the top dose re-replication activation, actives largely listed as activators. 1.8% of 340,000 active; also: % of control where 0% means no effect; nearly all actives have a fitted effect of over 55% in size
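Compounds, transferred as 23 nL by pin tool, were incubated with cells for 48 hr; DNA content per nucleus was then quantified by Hoechst staining and fluorescence plate imaging.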
ELG1 DNA repair = ELG1-dependent DNA repair inhibition. AID 504467. 2.3% of 330,000 active. Potency, µM (highest dose often 46.1 µM), for the others: at the highest dose activity change, negative = inhibition, usual class: inhibitors. HEK293T ELG1-luciferase reporter, luminescence, 16 h; DNA damage induced by 5-fluorouridine; also: % is scaled to controls: 0 for no effect and ±100 for the full control effect; nearly all actives have a fitted effect of over 55% in size
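In this reporter screen, reduction of luminescence relative to DMSO vehicle indicated activity. Compounds and 5-fluorouridine were added together to 2,000 cells per well, incubated for 16 hr at 37 °C, then developed with ONE-Glo.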
The depositor's hits bear a star; ? = inconclusive; . = not tested or not shown; [ ] = dose if it differs, or a comment. Calls follow the shape of the dose curve; as a rule, active = well fitted curve in the direction sought with a large enough effect; inconclusive = small, poorly fitted or top-dose-only effect, or another doubt; inactive = no such curve, though single readings can be large; an effect the other way counts as inactive or inconclusive. Potency is read from the fitted curve at half-maximal effect.

SMILES	VP16 counter	RORgamma inh	MCF10A rerep	SW480 rereplic	ELG1 DNA repair
Cc1nc(SCC(=O)NC2(C#N)CCCC2)n(CC(C)C)c1C	.	.	2%	?	-3%
Cc1nn(C(C)C(=O)NC2CCCCCC2)c(=O)c2nn(-c3ccccc3)c(C)c12 (configuration not stated)	4%	36%	2%	?	2%
O=C(O)c1cc([N+](=O)[O-])ccc1N1CCCCC1	2%	-4%	3%	8%	-5%
CN(C)Cc1ccccc1-c1cncnc1Nc1ccccc1	5%	17%	.	.	.
CC1=CSC2=NC(=O)/C(=C\c3cccn3-c3ccc([N+](=O)[O-])cc3)C(=N)N12	3.2µM*	?	?	?	-16%
CC(C)CN(C(=O)C1=NN(c2ccccc2)C(=O)CC1)c1c(N)n(Cc2ccccc2)c(=O)[nH]c1=O	.	.	-5%	-16%	9%
COc1cc2c(cc1C1NC(=S)NC(C)=C1C(N)=O)CCCC2 (configuration not stated)	-2%	2.8µM*	2%	?	?
O=C(c1cc2ccccc2o1)N1CCN(S(=O)(=O)c2ccccc2)CC1	.	.	-8%	?	-25%
COc1ccc(Cl)cc1NC(=S)N1CCCCCC1	-30%	?	15%	1%	9%
CCN/N=C(\Cc1nc2ccccc2[nH]1)c1ccccc1	-15%	?	21µM*	16%	?
O=C(CN(C(=O)CCC(=O)Nc1nccs1)c1cccc(F)c1)NCc1ccc(F)cc1	-5%	35µM*	?	-20%	27%
CS(=O)(=O)N(CC(=O)Nc1ccc2c(c1)OCCO2)c1ccc2c(c1)OCO2	6%	?	11%	-4%	12%
O=C(N/N=C/c1ccccn1)c1cccc(S(=O)(=O)Nc2ccccc2Cl)c1	?	20µM*	13%	-2%	-13%
CC(=O)OCCn1c2nc(=O)[nH]c(=O)c-2nc2cc(C)c(C)cc21	7%	-15%	-12%	-1%	-16%
CC(C)C1Oc2cc3oc(=O)ccc3cc2C1=O (configuration not stated)	4%	14%	0%	3%	?
CCOc1ccc(/C=N/NC(=O)c2nnn(-c3nonc3N)c2CN2CCC(C)CC2)cc1	-1%	8%	-1%	-2%	-27%
CC1CCN(c2ccc(C(=O)OCC(=O)NCCN3C(=O)CSC3=O)cc2[N+](=O)[O-])CC1	-13%	?	1%	-6%	5%
Cc1ccc(-c2[nH]ncc2/C=C(\C#N)C(=O)NC2CCCCC2)cc1	?	-31%	?	-2%	9.2µM*
CN1CCN(c2ccc(S(=O)(=O)N3CCCCC3)cc2NC(=O)c2ccc3ccccc3c2)CC1	8.9µM*	11µM*	23µM*	?	?
Oc1ccc(-c2nc(-c3ccc(F)cc3)c(-c3ccncc3)[nH]2)cc1	-14%	17%	10%	3.5µM*	0%
CC1=C(C(=O)N2CCOCC2)C(c2c(F)cccc2F)NC(=O)N1 (configuration not stated)	3%	3%	-9%	-11%	11%
Cc1ccccc1NC(=S)NCCc1ccccc1	-6%	29%	?	?	1%
CC(O)/C=C/c1ccc2ccccc2n1 (configuration not stated)	-5%	?	18µM*	?	14%
Cc1ccc(-c2nc(SC(C)C(=O)c3c(N)n(C)c(=O)n(C)c3=O)n[nH]2)cc1 (configuration not stated)	.	.	15%	2%	?
COc1ccc(C(=O)COc2ccccc2C#N)cc1	-6%	27%	16µM*	1%	?
SMILES	VP16 counter	RORgamma inh	MCF10A rerep	SW480 rereplic	ELG1 DNA repair
CCSc1nc(-c2ccccc2)nc(C(Cl)Cl)n1	10µM*	1.3µM*	12µM*	23%	18µM*
CO[C@H]1COC(=O)[C@H](C)NC(=O)C/C=C\[C@@H](C)[C@@H](NS(=O)(=O)c2ccc(C)cc2)COC(=O)C/C=C\[C@@H]1C	-4%[10 µM]	-6%[10 µM]	.	.	.
Cc1ccccc1C(=O)N[C@H](C(=O)Nc1ccc(Cl)c(Cl)c1)C(C)C	-20%	-14%	17%	15%	?
COc1cc(CCC(=O)Nc2ccc(Br)c(C(F)(F)F)c2)cc(OC)c1OC	?	28%	?	16%	?
Cc1ccc(C(=O)c2oc3ccccc3c2NC(=O)c2cc(-c3ccccc3O)n[nH]2)cc1	?	-37%	9.2µM*	18µM*	-9%
CCC(C)C(NC(N)=O)C(=O)Nc1ccc(C(=O)OC)cc1 (configuration not stated)	-7%	4%	2%	-9%	7%
O=C1C=C(c2ccc(Oc3ccccc3)cc2)C[C@@H](c2ccc3c(c2)OCO3)C1	.	.	0%	-5%	-4%
O=C(CCCn1c(=S)[nH]c2cc3c(cc2c1=O)OCO3)N1CCN(c2ccc(F)cc2)CC1	?	7.9µM*	1%	-1%	16µM*
COc1ccc(CCNC(=S)Nc2cccc3ccccc23)cc1	11µM*	5µM*	?	11%	-4%
COc1cc(OC)c(N(C)S(=O)(=O)c2cccc(C(=O)OCc3c(C)noc3C)c2)cc1Cl	-11%	13%	2%	-2%	18µM*
CCCCC(=O)Nc1nnc(SCC(=O)NC2CCCC2)s1	-3%	9%	9%	-1%	7%
C/C(CCN1CCc2nc(-c3ccccc3)c(-c3ccccc3)cc2C1)=N\O[C@@H](C)c1cn([C@H](CO)Cc2ccccc2)nn1	17%[10 µM]	6%[10 µM]	?	?	21µM*
CN(CC(=O)Nc1ccc(F)cc1)C(=O)COC(=O)c1cc([N+](=O)[O-])ccc1N1CCOCC1	.	.	-2%	?	4%
O=S(=O)(NCCSc1ccccn1)c1ccc(Br)cc1	11µM*	8.9µM*	-16%	-5%	?
COc1ccccc1OCC(=O)NNC(=O)CCCC(=O)NNC(=O)COc1ccccc1OC	-11%	-1%[1.91 µM]	-1%	-11%	0%
COc1ccc(C(=O)NC2=NCCS2)cc1S(=O)(=O)N1CCCCC1C (configuration not stated)	-2%	14µM*	-1%	-2%	5%
COc1ccc(OC)c(NC(=O)CN(c2ccc(C(C)C)cc2)S(=O)(=O)c2c(C)noc2C)c1	-2%	1%	12%	2%	8.2µM*
CC(C)(Oc1ccc(Cl)cc1)C(=O)N1CCN(C(=O)c2ccco2)CC1	10%	34%	-4%	-5%	4%
COc1cccc(/C=N/NC(=O)NC23CC4CC(CC(C4)C2)C3)c1O	.	.	29%	7%	.
COc1ccccc1CNC(=O)c1ccccc1C(=O)NC(CC(C)C)C(=O)NCc1ccccc1OC (configuration not stated)	-2%	7%	12%	2%	21µM*
Cc1cc(C)cc(NC(=S)NCCc2ccc(S(N)(=O)=O)cc2)c1	?	10µM*	-5%	-3%	-14%
Cc1[nH]c2ccccc2c1C(=O)CSc1nc2ccccc2c(=O)n1CCCN1CCOCC1	?	-66%	15µM*	4%	?
CCN(Cc1ccccc1)S(=O)(=O)c1ccccc1Br	.	.	?	-16%	-4%
CCOC(=O)c1sc(NC(=O)Cc2ccc(C)cc2)nc1C	-2%	1%	20%	1%	?
